# In PubChem BioAssay:
# Active and inactive are the calls of the source.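 How the source made its calls, unless noted: active means fluorescence slope after compound addition differing from the mean of all screened samples at 99.7% confidence, in either direction; inactive means the rest.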
# Tests used:
# [1] = inhibitors of TNFa-induced NFkB p65 translocation, primary screen, imaging, HUVEC, MLSMR starter and 10KST1 sets (AID 438;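 active means inhibition above 20% together with a positive visual image hit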;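 further: compound added about 3h40 before a 20 min TNFalpha stimulation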;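 on inhibition: signal is the nuclear over cytoplasmic p65 intensity ratio per well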); conditions: HUVEC TNFa-induced p65 nuclear translocation; cell count: measured here: nuclei count (cytotoxicity indicator), at 2.08 µM unless noted; inhibition: at 2 µM, stronger effect = higher value unless noted
# [2] = inhibitors of mutant huntingtin aggregation, primary screen, imaging, exon1htt(103Q)mCFP cells, high-content imaging (AID 483;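 active means visual image review flags a hit and inhibition of aggregation exceeds 20%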;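 further: compound exposure lasted 3 days before fixation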;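 on nuclei count: percent of the per-plate median nuclei count of sample wells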); conditions: exon1htt(103Q)mCFP cell line, aggregate imaging, at 2 µM; inhibition of aggregation: stronger effect = higher value; nuclei count: measured here: cell count, toxicity
# [3] = inhibitors of E-selectin induction by TNFa, primary screen, imaging, HUVEC, immunofluorescence, MLSMR starter and 10KST1 sets (AID 487;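 active means visually confirmed hit in the image check and inhibition above 20%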;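 on inhibition: signal is fraction of cell area covered by stained E-selectin grains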;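 on nuclei count: 100% = median nuclei count of all wells on the same plate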); conditions: HUVEC TNFalpha-induced E-selectin immunofluorescence imaging, at 2 µM; inhibition: stronger effect = higher value; nuclei count: measured here: cell number, toxicity
# [4] = target: Voltage-gated potassium channel subunit beta-2 (Rattus norvegicus) (UniProt P62483); experiment: KvBeta enzyme negative modulators, primary screen, biochemical, NADPH fluorescence (AID 622;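 active means fluorescence slope higher than the sample average by over 3 SD, cut at about -0.22 in these data, passing the limit was not always enough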;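 further: slope of raw intensity against log time taken from 70 to 1610 s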); conditions: recombinant KvBeta, 4-cyanobenzaldehyde reduction, at 10 µM, stronger effect = higher value
# [5] = target: Voltage-gated potassium channel subunit beta-2 (Rattus norvegicus) (UniProt P62483); experiment: KvBeta positive modulators, primary screen, biochemical, NADPH fluorescence (AID 623;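 active means NADPH fluorescence slope more negative than the mean of all samples by about 3 SD, 99.7% confidence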;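 further: fluorescence intensity change per second fitted from 20 to 320 s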); conditions: Recombinant KvBeta, NADPH fluorescence decrease slope, 10 min; at 10 µM; stronger effect = lower value
# [6] = target: Alpha-2C adrenergic receptor (Homo sapiens) (UniProt P18825); experiment: modulators of alpha2C/GIRK thallium flux, primary screen, cell-based, HEK293 alpha2C/GIRK1/2 (AID 624); conditions: thallium flux BTC fluorescence, at 10 µM, actives lie on both sides;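 further: slope of fluorescence ratio to pre-addition baseline per second over 15 to 24 s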
# [7] = inhibitors of Sendai virus-induced IRF3 signaling, primary screen, TLR/RLR signaling modifier project, cell-based, Sendai virus stimulus, luciferase, 10K MLSCN set (AID 602276;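 active means inhibition at or above 50% at 10 µM; inactive means inhibition below 50%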;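 further: firefly luciferase from ISG56 promoter only with Renilla not read in this screen; 0% = Sendai virus plus DMSO and 100% = medium plus DMSO without virus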); conditions: HEK293 RL24 IRF3 luciferase reporter, at 10 µM, stronger effect = higher value
# [8] = inhibitors of poly I:C-induced TLR3 signaling, primary screen, cell-based, poly I:C stimulus, luciferase, 10K MLSCN set (AID 602277;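 active means inhibition of the reporter signal at or above 50%; inactive means inhibition below 50%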); conditions: HEK293-TLR3 RL24 IRF3 luciferase reporter, at 10 µM, stronger effect = higher value
# Chain of Voltage-gated potassium channel subunit beta-2 (Rattus norvegicus) (P62483 whole entry, looked up): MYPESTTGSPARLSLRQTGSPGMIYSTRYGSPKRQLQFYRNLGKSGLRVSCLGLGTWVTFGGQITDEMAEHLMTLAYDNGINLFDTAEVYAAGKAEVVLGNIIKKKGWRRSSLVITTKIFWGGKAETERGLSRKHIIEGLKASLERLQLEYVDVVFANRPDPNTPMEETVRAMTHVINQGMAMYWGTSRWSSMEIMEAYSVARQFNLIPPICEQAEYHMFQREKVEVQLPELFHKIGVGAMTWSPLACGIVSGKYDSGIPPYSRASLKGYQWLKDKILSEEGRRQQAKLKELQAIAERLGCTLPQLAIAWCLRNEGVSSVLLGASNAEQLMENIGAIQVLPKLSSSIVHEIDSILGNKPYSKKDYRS
# Chain of Alpha-2C adrenergic receptor (Homo sapiens) (P18825 whole entry, looked up): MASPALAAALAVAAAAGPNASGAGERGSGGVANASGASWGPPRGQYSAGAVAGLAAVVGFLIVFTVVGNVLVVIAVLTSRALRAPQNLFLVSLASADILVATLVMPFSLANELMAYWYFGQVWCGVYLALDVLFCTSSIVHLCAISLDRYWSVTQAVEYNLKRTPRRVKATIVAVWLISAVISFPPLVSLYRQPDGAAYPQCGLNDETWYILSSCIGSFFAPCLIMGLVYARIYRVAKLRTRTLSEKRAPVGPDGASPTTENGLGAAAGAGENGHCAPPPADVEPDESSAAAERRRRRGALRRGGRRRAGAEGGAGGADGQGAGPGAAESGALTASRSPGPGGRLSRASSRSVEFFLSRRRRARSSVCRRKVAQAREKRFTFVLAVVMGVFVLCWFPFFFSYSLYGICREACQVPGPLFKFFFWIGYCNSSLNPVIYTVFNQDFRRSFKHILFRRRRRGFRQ
SMILES,cell count [1],inhibition [1],inhibition of aggregation [2],nuclei count [2],inhibition [3],nuclei count [3],fluorescence slope [4],NADPH fluorescence slope [5],slope [6],inhibition [7],inhibition [8]
O=C1CC(c2ccccc2)CC(O)=C1C=NCCN1CCN(C(=O)Cc2ccccc2)CC1 (stereo not given),450,2.9% (inactive),8.6% (inactive),92.1%,-82.2% (inactive),115%,-0.529 (inactive),3.3e-05 (inactive),0.00558 (inactive),17.1% (inactive),25.9% (inactive)
c1cncc(CNC2=NCCCCC2)c1,315,2.9% (inactive),2.4% (inactive),114%,-154% (inactive),127%,-0.469 (inactive),-0.000124 (inactive),0.0069 (inactive),5.89% (inactive),24.1% (inactive)
COc1ccc(C2SCC(=O)Nc3c2c(=O)[nH]n3C2CCCCCC2)cc1OC (stereo not given),316,21% (inactive),-0.4% (inactive),97.9%,-11.5% (inactive),109%,-0.614 (inactive),-4.2e-05 (inactive),0.00412 (inactive),13.9% (inactive),23.3% (inactive)
Cc1ccnc(-n2c(-c3ccco3)nc3ccccc3c2=O)c1,445,10.2% (inactive),-19.2% (inactive),115%,-4.3% (inactive),106%,-0.508 (inactive),-3.8e-05 (inactive),0.0068 (inactive),6.03% (inactive),-0.166% (inactive)
CCC(=NCC1CCCO1)c1c(O)n(Cc2ccccc2)c(=O)[nH]c1=O (stereo not given),707,-6% (inactive),6.5% (inactive),97.1%,-57.1% (inactive),120%,-0.512 (inactive),-5.3e-05 (inactive),0.00608 (inactive),-5.89% (inactive),19.3% (inactive)
Cc1nn(Cc2ccccc2Cl)c(Cl)c1C(=O)OCC(=O)NCc1ccco1,459,-14% (inactive),3.2% (inactive),105%,-20.7% (inactive),112%,-0.605 (inactive),-1.7e-05 (inactive),0.00264 (inactive),5.25% (inactive),-0.539% (inactive)
CN(C)CCc1nc2ccccc2c(=O)n1-c1ccccc1,241,-2.3% (inactive),16.8% (inactive),96.8%,-21% (inactive),124%,-0.495 (inactive),-5e-05 (inactive),0.00675 (inactive),-20.1% (inactive),-35% (inactive)
COc1ccccc1N(CC(=O)NC1CCCCC1)C(=O)c1cnn(C(C)C)c1,526,2.5% (inactive),3.2% (inactive),102%,-128% (inactive),157%,-0.598 (inactive),9.1e-06 (inactive),0.00634 (inactive),-9.99% (inactive),-3.91% (inactive)
N#Cc1ccccc1Cn1cc(C(=O)C2CC2)c2ccccc21,390,-2.2% (inactive),-0.9% (inactive),101%,-50.9% (inactive),107%,-0.447 (inactive),-7.2e-05 (inactive),0.00467 (inactive),2.45% (inactive),19.3% (inactive)
CN1CCC(N(C)c2ncnc3ccc(Br)cc23)CC1,336,5% (inactive),4.3% (inactive),94.9%,42.2% (inactive),79.5%,-0.606 (inactive),-3.4e-05 (inactive),0.00666 (inactive),10.9% (inactive),23.5% (inactive)
CCCC(C)C1C(C#N)=C(N)Oc2c1c(=O)oc1ccccc21 (stereo not given),547,-13.2% (inactive),9.9% (inactive),86.4%,-29.8% (inactive),108%,-0.422 (inactive),2.9e-06 (inactive),0.00396 (inactive),7.33% (inactive),22.2% (inactive)
CCOc1cc2[nH]c(=S)n(CCCC(=O)N3CCC4(CC3)OCCO4)c(=O)c2cc1OCC,429,9.4% (inactive),-0.4% (inactive),95.6%,-41.4% (inactive),107%,-0.464 (inactive),7.5e-06 (inactive),0.00495 (inactive),-5.57% (inactive),17.4% (inactive)
Cc1ccc(C)c(NC2=NCCCS2)c1,304,9.3% (inactive),15.3% (inactive),92.5%,-82.5% (inactive),91%,-0.566 (inactive),9.6e-06 (inactive),0.00513 (inactive),17.2% (inactive),22% (inactive)
CCCCn1c(O)c(C(C)=NC(Cc2c[nH]c3ccccc23)C(=O)OC)c(=O)[nH]c1=O (stereo not given),536,-3.4% (inactive),9.6% (inactive),79.6%,33.5% (inactive),112%,-0.499 (inactive),1.8e-05 (inactive),0.00457 (inactive),0.703% (inactive),14.9% (inactive)
CCCCN1C(=O)NC(=O)C2(Cc3c(nc4c(C)cccn4c3=O)N3CCc4ccccc4C32)C1=O (stereo not given),373,-0.5% (inactive),-11.7% (inactive),106%,-176% (inactive),111%,-0.482 (inactive),-4.8e-05 (inactive),0.0045 (inactive),14% (inactive),32.3% (inactive)
CN(C)CCN=Cc1c(O)n(-c2cccc3ccccc23)c(=O)[nH]c1=O,569,0% (inactive),-6.8% (inactive),107%,25.9% (inactive),110%,-0.419 (inactive),-4.5e-05 (inactive),0.00451 (inactive),14% (inactive),11.3% (inactive)
Cc1cccc(-n2c(O)c(C=NCCCN3CCOCC3)c(=O)[nH]c2=O)c1C,710,-3.5% (inactive),9.8% (inactive),96.5%,26.7% (inactive),102%,-0.391 (inactive),2.3e-05 (inactive),0.00546 (inactive),0.794% (inactive),3.78% (inactive)
CC(C)(C)P(=O)(c1ccncc1)N1CCCC1 (stereo not given),520,-2.4% (inactive),-2.3% (inactive),113%,-21% (inactive),115%,-0.275 (inactive),-4.3e-05 (inactive),0.00562 (inactive),14.9% (inactive),22.7% (inactive)
CN1C(=O)C(Cc2cccc3ccccc23)C(=O)N(C)C1=O,393,6.3% (inactive),-7.2% (inactive),108%,-57.4% (inactive),125%,-0.47 (inactive),-4.8e-05 (inactive),0.00658 (inactive),2.57% (inactive),32.2% (inactive)
O=C(c1cccs1)C1CN2CCC1CC2 (stereo not given),582,-15.9% (inactive),1.5% (inactive),75.5%,7.9% (inactive),110%,-0.485 (inactive),3e-05 (inactive),0.00316 (inactive),-7.76% (inactive),20.7% (inactive)
